In the library only some 12% were active in any assay of this set; here they are far more common.
AMA1 RON2 block: AMA1-RON2 (P. falciparum) interaction inhibition. 360,000 compounds, 0.2% hits. AlphaScreen AMA1-biotinylated RON2 peptide binding. Potency, µM (titrated, usually from 58.2 µM), inactives show top-dose activity change, negative = inhibition, actives largely listed as inhibitors;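 further: potency means the concentration at half of the fitted maximal effect; 0% = vehicle wells and -100% = peptide control; nearly all actives have a fitted effect of over 45% in size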
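AMA1 (3D7) with his tag at 25 nM final met compounds first, then biotinylated RON2 peptide at 25 nM; detection used donor plus acceptor beads, 10 µg/mL apiece, read by AlphaScreen after 30 min at room temperature.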
HCV inhibitor: HCV inhibition; Huh7.5.1 HCVcc-Cre infection, luciferase reporter, 44 h; Potency, µM (series often up to 41.8 µM), for inactives: top-dose activity change, negative = inhibition, most hits filed as inhibitors; 340,000 compounds, 3.4% hits; further: potency means the concentration at half of the fitted maximal effect; on the % scale 0 is the no-effect control and ±100 the full control effect
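Cells seeded at 1,000/well and cultured 4 h, then compounds added followed by HCVcc-Cre virus (~0.5 moi). After 44 h further culture, luciferase substrate was added, plates held 15 min at room temperature, and luminescence read for 15 sec.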
SARS PLpro yeast-1: inhibitors of SARS-CoV papain-like protease in yeast; S. cerevisiae expressing SARS-CoV PLpro, growth rescue; Potency, µM (doses to about 32.9 µM), for the others: top-dose activity, positive = growth rescue, most hits filed as activators; AID 485353; 330,000 compounds, 0.19% hits; calls by dose curve; further: potency means the concentration at half of the fitted maximal effect; 0% is about no effect; nearly all actives have a fitted effect of over 55% in size
NS1 inh: influenza NS1 inhibition; 270,000 compounds, 0.4% hits; Potency, µM (doses to about 46.1 µM), for inactives: at the highest dose activity, positive = more growth; calls by dose curve; further: potency means the concentration at half of the fitted maximal effect; actives are rising curves; nearly all actives have a fitted effect of over 50% in size
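Compounds were scored for reversing the slow growth caused by influenza A NS1 in S. cerevisiae, measured by optical density at 600 nm. Assay medium contained 2% galactose at pH 6.0; NS1-free yeast of the same strain were the positive control.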
Pf growth 96h: inhibits malaria parasite growth, 96 h; P. falciparum luciferase reporter growth, 96 h; Potency, µM (top dose mostly 28.7 µM), inactives show at the highest dose activity change, negative = inhibition, most hits filed as inhibitors; 320,000 compounds, 6.9% hits; further: potency means the concentration at half of the fitted maximal effect; on the % scale 0 is the no-effect control and ±100 the full control effect
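Infected RBCs, 2% Hct / 0.05% parasitemia final; luciferase-reporter P. falciparum; cpd 96 h, 37 C, 5% CO2; luciferase detection reagent; luminescence.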
Pf growth 48h: inhibits P. falciparum growth in the first generation, 48 h | P. falciparum luciferase growth in erythrocytes, 48 h | Potency, µM (series often up to 28.7 µM), for inactives: top-dose activity change, negative = inhibition, hits mostly inhibitors | 310,000 compounds, 5.9% hits | AID 504832; further: potency means the concentration at half of the fitted maximal effect; on the % scale 0 is the no-effect control and ±100 the full control effect
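Read-out is firefly luciferase luminescence from an integrated reporter in P. falciparum, so falling signal marks reduced parasite growth. Infected erythrocytes were at 2% hematocrit and 0.1% parasitemia (final) in Albumax-supplemented RPMI 1640.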
Flu NS1 inh: validation of influenza NS1 protein function inhibitors | shares compounds with NS1 inh | influenza NS1 function cell assay, 15-point titration | activity change, negative = inhibition, % at 32.9 µM | 1,400 tested, under 10 active; calls by dose curve; further: 0% is about no effect
SARS PLpro yeast-2: Rescues yeast growth by inhibiting SARS-CoV PLpro; shares compounds with SARS PLpro yeast-1; yeast expressing SARS-CoV PLpro, growth phenotype rescue; calls only; 1,000 compounds, 19% hits; call rule not given here
* = called active by the depositor; i = inactive; ? = inconclusive; nt = no result given; [ ] = another dose, or the depositor's remark. Unless noted, the call rests on the fitted dose curve; in most records, active means well fitted curve in the direction sought with a large enough effect; inconclusive means small, poorly fitted or top-dose-only effect, or another doubt; inactive means no such curve, though single readings can be large; an effect the other way counts as inactive or inconclusive.

SMILES | AMA1 RON2 block | HCV inhibitor | SARS PLpro yeast-1 | NS1 inh | Pf growth 96h | Pf growth 48h | Flu NS1 inh | others
COc1cccc(NC(=O)CN(C)C(=O)c2cccc(S(=O)(=O)N3CCN(c4ccccc4)CC3)c2)c1 | 0.0% | ? | 2.7% | -13.7% | ? | ? | nt
COC(=O)CSc1nnc2n1C(C)(C)Cc1ccccc1-2 | 8.0% | ? | 4.3% | -7.9% | 14.2% | 1.4% | nt
COc1cc(C)c(C(N)=O)c(OC)n1 | -5.4% | -3.5% | -3.0% | ? | -11.7% | 0.6% | 0.5
O=C(Nc1ccc2c(c1)CCC2)c1cccc(S(=O)(=O)N2CCN(c3ccccc3)CC2)c1 | 14.9% | 0.562µM* | -1.9% | 12.6µM* | ? | nt | -17.8
Cc1ccc(CC2C(=O)N(c3nc(C)cc(C)n3)C(=O)C2C)cc1 (stereo unspecified) | -3.6% | 16.4% | 0.5% | 3.3% | ? | 2.2% | nt
O=C(Nc1ccc(Cl)cc1)N(CCCN1CCOCC1)Cc1cccs1 | -4.3% | -14.9% | ? | -13.0% | ? | nt | nt | SARS PLpro yeast-2=i
COc1ccc(OC(=O)c2ccncc2)cc1 | 6.1% | 13.2% | ? | ? | 35.2% | -7.7% | -2.5 | SARS PLpro yeast-2=i
CC(C)c1nc2n[nH]c(N)c2c2c1CSC(C)(C)C2 | -2.8% | -19.6% | 10.5% | 5.62µM* | nt | ? | 36.0
CN1OC2C(=O)N(c3ccccc3)C(=O)C2C1c1ccc(F)cc1 (stereo unspecified) | 11.0% | nt | ? | ? | 0.3% | 5.2% | 11.9 | SARS PLpro yeast-2=i
O=C(CCN1CCN(c2ccccc2)CC1)N/N=C/c1ccc(O)c(O)c1O | ? | ? | 2.8% | 15.9% | 29.3% | 5.7% | nt
O=C1CCN(Cc2ccccc2)C(=S)N1 | -9.3% | 0.9% | nt | nt | nt | nt | nt
Cc1c(Cl)c([N+](=O)[O-])nn1CC(=O)N1CCCC1 | -1.3% | 4.5% | 24.1% | ? | ? | -6.8% | 6.5
CCC(C)OC(=O)c1[nH]c2c(c1C)C(=O)CC(c1ccc(N(C)C)cc1)C2 (stereo unspecified) | -14.7% | ? | -17.9% | 10µM* | 4.1% | ? | -24.4
Cc1ccc(-c2csc(NC(=O)c3cccc([N+](=O)[O-])c3)n2)cc1 | 9.8% | -7.3% | 7.3% | 5.01µM* | 41.2% | 60.5% | 1.5
O=C(CN1C(=O)NC2(CCCC2)C1=O)Nc1cc(S(=O)(=O)N2CCOCC2)ccc1OCC(F)(F)F | -5.9% | 2.1% | 6.2% | -1.6% | 10.4% | -7.3% | nt
COc1ccc(NC(=O)CC(=O)Nc2ccc(OC)cc2OC)c(OC)c1 | -9.9% | -22.2% | 0.5% | ? | ? | 6.0% | 1.5
Cc1ccc(CN(C)C(=O)C2CCC(=O)N(CCc3ccccc3)C2)o1 (stereo unspecified) | 3.4% | 11.7% | ? | 14.4% | ? | -3.5% | nt | SARS PLpro yeast-2=i
Cc1ccccc1OCc1n[nH]c(=S)n1Cc1ccccc1 | 58.4% | 12.9% | ? | 2.4% | ? | 1.1% | nt | SARS PLpro yeast-2=?
CSc1nc2ccccc2cc1/C=C(\C#N)c1ccccc1 | 12.1% | ? | 4.3% | 2µM* | 9.2% | -5.9% | 6.7
CC(=O)Nc1ccc(NC(=O)C(C)OC(=O)CNS(=O)(=O)c2ccc(Br)cc2Cl)cc1 (stereo unspecified) | 3.5% | -0.6% | -1.1% | -9.4% | 25.9% | 18.2% | nt
COc1ccc(CN2CCN(C(=O)CCC(=O)Nc3nnc(CC(C)C)s3)CC2)cc1F | 1.6% | ? | 15.2% | 2.24µM* | -1.5% | ? | ?
N#C/C(=C/c1ccc(F)cc1)c1nnc(NC(=O)c2ccccc2)s1 | 18.2% | 5.6% | -1.4% | -2.9% | 7.5% | 17.7% | nt
